Shown are actives, neighbours in structure and some others; about 27% of the full set was active somewhere.
CYP2C19 activ = increases human CYP2C19 enzyme activity | P33261 | recombinant CYP2C19, luciferin-H EGE luminescence; hits give high values; 0 = fully inhibited enzyme, 1 = untreated enzyme | activation factor at 5 µM | 96,000 tested, under 10 active;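 active = activation factor of at least 2 at 5 µM in the primary screen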;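 note: 0 = wells with 2.5 mM tranylcypromine and 1 = vehicle-only wells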
Target sequence (P33261 whole entry, looked up): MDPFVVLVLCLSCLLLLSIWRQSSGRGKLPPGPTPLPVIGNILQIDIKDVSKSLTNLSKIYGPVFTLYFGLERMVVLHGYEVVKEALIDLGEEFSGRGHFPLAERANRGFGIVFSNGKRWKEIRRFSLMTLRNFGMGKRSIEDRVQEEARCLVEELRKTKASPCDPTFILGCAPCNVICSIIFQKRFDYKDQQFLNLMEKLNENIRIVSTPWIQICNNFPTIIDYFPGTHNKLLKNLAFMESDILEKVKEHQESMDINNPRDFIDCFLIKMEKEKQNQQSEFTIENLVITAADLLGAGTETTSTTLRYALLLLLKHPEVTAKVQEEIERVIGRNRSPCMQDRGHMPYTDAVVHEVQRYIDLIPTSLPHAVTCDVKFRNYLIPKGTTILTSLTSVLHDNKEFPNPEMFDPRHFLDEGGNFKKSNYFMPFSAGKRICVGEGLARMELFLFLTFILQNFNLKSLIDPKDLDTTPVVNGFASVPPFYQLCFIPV
CYP2C9 inhib = blocks human cytochrome P450 2C9. inhibition, % at 5 µM. 96,000 compounds, 20% hits. P11712. CYP2C9 Supersomes, luciferin-H conversion, luminescence;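 active = blocking of liver enzyme CYP2C9 beyond about 50% at 5 µM, limit read from the data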
CYP2C9 activ = activators of human CYP2C9; 96,000 compounds, 1.4% hits; P11712; recombinant CYP2C9, luciferin-H conversion, luminescence; hits give high values; factor 1 = untreated enzyme, 0 = blocked; activation factor at 5 µM;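 active = activation factor of 2 or more for CYP2C9 at a 5 µM dose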;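 note: 0 = sulfaphenazole-blocked wells and 1 = vehicle-only wells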
Cav3 T inh = blocks human Cav3.2 T-type calcium channel. B-score at 10 µM. O95180. 100,000 compounds, 4% hits. Cav3.2-expressing cells, Fluo-4 calcium fluorescence FDSS; hits give low values;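 active = single-dose well whose peak fluorescence ratio is a statistical outlier from its plate by either plate-standardised score or position-corrected B-score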
CYP2C19 inh = inhibitors of human CYP2C19; 96,000 compounds, 21% hits; inhibition, % at 5 µM; AID 778; CYP2C19 Supersomes, luciferin-H EGE luminescence, 30 min;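 active = CYP2C19 inhibition above a set limit at 5 µM in the primary screen, cut at about 50% in these data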;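 note: plate controls were negative control wells for no effect and 2.5 mM tranylcypromine positive control for full effect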
* = called active by the depositor; / = no result given.

SMILES	CYP2C19 activ	CYP2C9 inhib	CYP2C9 activ	Cav3 T inh	CYP2C19 inh
COc1ccc(C2C(C#N)=C(C)NC3=C2C(=O)CC(C)(C)C3)cc1 (stereo unspecified)	0.6	66*	0.3	2.4	36
CN=C1SC(CC(=O)Nc2cc(Cl)ccc2Cl)C(=O)N1C (stereo unspecified)	0.4	6	0.9	1.3	60*
N#CC(c1ccc(Cl)cc1)c1ncc(C(F)(F)F)cc1Cl (stereo unspecified)	0.1	36	0.6	-4.6*	94*
CCOc1ccc(NC(=O)CC2C(=O)N(c3cccc(OC)c3)C(=O)N2C(C)C)cc1 (stereo unspecified)	/	/	/	0.015	/
Cc1ccc(C)c(NS(=O)(=O)c2cc(C(=O)N3CCc4ccccc4C3)ccc2Cl)c1	0.6	59*	0.4	-3.7	36
CCCCN(CC)S(=O)(=O)c1ccccc1	0.2	-12	1.1	-1.9	81*
N#Cc1cc2c(nc1SCC(O)CS(=O)(=O)Cc1ccccc1)CCCC2 (stereo unspecified)	0.8	58*	0.4	-1.2	22
Cc1cccc(NC(=S)NNC(=O)c2sccc2C)c1	0.3	88*	0.1	0.095	73*
CCOc1cc(N2CCOCC2)c(OCC)cc1NC(=O)COC(=O)CCc1c[nH]c2ccccc12	1	6	0.9	0.54	4
COc1ccc(OC)c(C(=O)CSc2nc3c(c(=O)n(C)c(=O)n3C)n2C(C)C)c1	0.6	54*	0.5	0.21	45
CC1(C)C(=O)OC(c2cccs2)C(C)(C)C1=O (stereo unspecified)	0.3	5	1	-0.85	71*
Cc1cccc(OCCC(=O)Nc2c(C)n(C)n(-c3ccccc3)c2=O)c1	1	-4	1	1.9	-1
CCOc1ccccc1OCCOc1ccccc1CC	0.7	2	1	-0.28	30
CS(=O)(=O)N1CCN(c2ccccc2NC(=O)c2ccco2)CC1	0.8	11	0.9	-0.21	16
Cn1c(=O)c2c(nc(SCc3ccccn3)n2C)n(C)c1=O	1	5	1	/	3
Cc1c(N)cccc1-c1nc2ccccc2[nH]1	/	/	/	0.14	/
Cc1nc2cc(C(F)(F)F)ccc2n1C1CCN(CC(=O)N2CCOCC2)CC1	1	0	1	0.7	0
C=CCn1c(SCCC)nc(O)cc1=O	1.1	2	1	0.8	-7
N#CCCSCc1ccc(OCC(=O)O)cc1	1.1	-35	1.3	0.013	-10
COCCn1c(SCC(=O)c2ccc3c(c2)OCCO3)nnc1-c1ccco1	0.4	42	0.6	0.87	65*
CCOC(=O)/C(C(N)=NCc1ccco1)=C(/O)c1ccccc1	0.5	40	0.6	-1.6	55*
Cn1c(=O)c2c(nc(N3CCCCCC3)n2CCSc2nc3ccccc3o2)n(C)c1=O	0.7	43	0.6	-3	32
CC/C(=C1/C(=O)CC(C)(C)C(C(=O)OC)C1=O)N1CCCC1 (stereo unspecified)	1	6	0.9	1.1	4
Cc1cc(Cl)c(S(=O)(=O)Nc2ccc3c(c2)OCO3)cc1OCC(=O)NC1CCCCC1	0.2	62*	0.4	-4.2*	79*
COCCNC(=O)c1c(NC(=O)c2nc(SC)ncc2Cl)sc2c1CCCC2	1.1	-1	1	0.072	-6
SMILES	CYP2C19 activ	CYP2C9 inhib	CYP2C9 activ	Cav3 T inh	CYP2C19 inh
CC(=O)c1cccc(NC(=O)Nc2ccc3c(c2)N(C)C(=O)CS3)c1	0.3	59*	0.4	-1.4	68*
O=C(Nc1sc2c(c1C(=O)O)CCCC2)c1cccs1	1	6	0.9	-0.24	-1
CC1CC(=O)N(CC(=O)N2CCCC2)c2ccccc2S1 (stereo unspecified)	1.1	-24	1.2	0.37	-8
CCN(CCCNC(=O)C1CCN(S(=O)(=O)N2CCC3(CC2)OCCO3)CC1)c1ccccc1	0.5	38	0.6	0.22	53*
CC(Sc1ccccc1)C(=O)Nc1ccc(N2CCOCC2)cc1 (stereo unspecified)	0.9	27	0.7	1.3	12
CCc1c(C)nc(SCC(=O)N2CCc3ccccc32)[nH]c1=O	0.9	9	0.9	0.072	8
CC(C)(CSc1nncn1N)NS(=O)(=O)c1ccc(Cl)cc1	0.1	51*	0.5	0.38	95*
O=C(Nc1ccc2ccccc2c1)N1CCN(c2ncccc2C(F)(F)F)CC1	0.3	-65	1.6	-4.1	70*
COc1ccc(CN2CCN(c3ncccn3)CC2)c(OC)c1	0.5	7	0.9	/	45
Cc1ccc(C(=O)Nc2nccs2)cc1S(=O)(=O)N1CCCCC1	0.3	68*	0.3	-1.9	66*
CC1(C)CC(=O)C2=C(C1)OC(=O)C2(NC(=O)c1cccs1)C(F)(F)F (stereo unspecified)	1.1	56*	0.4	-2.5	-15
C=C(C)c1cccc(C(C)(C)NC(=O)N2CCCCC2CC)c1 (stereo unspecified)	0.5	89*	0.1	-4.5*	51*
O=C(O)Cc1c[nH]c2ccccc12	/	/	/	1.2	/
Cc1cccc(-n2c(C)n[nH]c2=S)c1C	1.2	-32	1.3	0.51	-23
CCOC(=O)c1csc(NC(=O)CSc2nnnn2CC)n1	1	8	0.9	1.3	4
CCc1ccc(C2(C)SC(NC(C)=O)=NN2C(C)=O)cc1 (stereo unspecified)	0.3	23	0.8	0.6	71*
O=S(=O)(Nc1ccc(F)cc1)N1CCCCCC1	0	67*	0.3	0.26	99*
Cc1nn(-c2ccccc2)c(Cl)c1C(=O)OC(C)C(=O)Nc1ccc2c(c1)OCO2 (stereo unspecified)	0.1	79*	0.2	-2.3	85*
Cn1c(=O)n(Cc2ccccc2)c(=O)c2c1nc1n2CCS1	0.4	85*	0.1	0.41	57*
CCOC(=O)c1c(-c2ccc(C)c(C)c2)csc1NC(=O)C1CC=CCC1C(=O)O (stereo unspecified)	0.9	76*	0.2	/	10
CC(/C=N/NC(=O)C(O)c1ccccc1)=C\c1ccccc1 (stereo unspecified)	0.8	33	0.7	-2	22
CCN(CC)CCCN(C(=O)c1cccs1)c1nc(-c2ccc(OC)cc2)cs1	0.6	24	0.8	-0.073	37
Cc1ccccc1NC(=O)CCC(=O)OCCCC(F)(F)C(F)(F)F	0.9	10	0.9	-0.056	8
CCOC(=O)N1CCN(C(=O)Cn2ccc3c(OC)cccc3c2=O)CC1	/	/	/	0.51	/
C=CCc1ccc(OCCCOc2ccc(C)cc2OC)c(OC)c1	0.4	32	0.7	-0.47	59*
O=C(COc1ccc(Br)cc1)Nc1ccc([N+](=O)[O-])cn1	0.8	-9	1.1	0.21	20
c1ccc(Cn2c(NCc3ccco3)nc3ccccc32)cc1	0.2	81*	0.2	-1.9	83*
Cc1ccc(-c2csc3nc4cc(C(=O)NC5CCC(O)CC5)ccc4c(=O)n23)cc1 (stereo unspecified)	/	/	/	-0.34	/
Cc1ccc(-c2nnn(CC(=O)NC3CCN(Cc4ccccc4)CC3)n2)cc1	/	/	/	-4.8	/
NC(=O)c1ccc(OCC(F)(F)C(F)(F)C(F)(F)C(F)(F)C(F)(F)C(F)F)cc1	0.4	42	0.6	-0.28	55*
